# MITF primary: inhibitors of human MITF; O75030; AlphaScreen MITF homodimerization, bead proximity signal; inhibition, % at 2.6 µM; actives 0.91% (n = 650,000); AID 1259374; in the data active = inhibition above about 50%
# TEAD-YAP block: TEAD-YAP interaction inhibition | actives 1.4% (n = 640,000) | inhibition, % at 9.12 µM | HEK-TIYL cells, TEAD-Gal4/YAP UAS-luciferase luminescence | AID 1259422; in the data active = inhibition above about 32%
# FBW7 act: activators of human E3 ligase FBW7; Q969H0; AlphaScreen FBW7–phospho-cyclin E peptide binding, activator screen; normalized activity (activation), % at 26.1 µM; actives 0.13% (n = 650,000); AID 1259310; in the data active = normalized activity above about 1.9%;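 note: purified mutant Fbw7 with reduced substrate affinity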
# GPR151 ag: activators of human GPR151. PathHunter beta-arrestin GPR151 cells, luminescence. activation, % at 11.2 µM. actives 1% (n = 650,000); in the data active = activation above about 4.9%
# GPR151 confirm: confirmation of human GPR151 activators; shares compounds with GPR151 ag; GPR151 PathHunter beta-arrestin cells, luminescence, 90 min; % of EA-reagent control over plate median; activation, % at 11.2 µM; 6,700 tested, under 10 active; AID 1508609;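 active = mean percent activation across replicates above the confirmation screen cutoff of 4.91%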
# GPR119 ag: GPR119 activation, counter-screen for GPR151 activators. activation, % at 11.2 µM. shares compounds with GPR151 ag. AID 1508611. GPR119 PathHunter beta-arrestin cells, luminescence, 90 min; 0 = compound-well median, 100 = enzyme-acceptor control. actives 0.3% (n = 6,700);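 active = mean percent activation in the counterscreen above 29.09%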;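 note: counterscreen on off-target GPR119 to flag nonselective hits from the GPR151 activator screen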
# Target sequence (Q8TDV5 whole entry, looked up): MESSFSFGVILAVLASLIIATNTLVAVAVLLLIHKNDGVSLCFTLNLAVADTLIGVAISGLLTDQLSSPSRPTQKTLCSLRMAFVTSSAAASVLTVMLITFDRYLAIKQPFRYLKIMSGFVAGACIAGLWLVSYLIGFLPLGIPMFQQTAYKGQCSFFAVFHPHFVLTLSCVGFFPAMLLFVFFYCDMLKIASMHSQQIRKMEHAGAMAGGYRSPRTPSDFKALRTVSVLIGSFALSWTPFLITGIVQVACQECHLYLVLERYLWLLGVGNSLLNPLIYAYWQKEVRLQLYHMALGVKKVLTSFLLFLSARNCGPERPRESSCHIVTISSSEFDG
# A number is an active result; n = inactive; x = no result shown; ! = not active in a repeat. A selection: hits, their analogues and other compounds. The true share with any hit is near 3.5%.
SMILES,MITF primary,TEAD-YAP block,FBW7 act,GPR151 ag,GPR151 confirm,GPR119 ag
Cc1cc(C(=O)O/N=C(\N)c2ccc(Br)cc2)ccc1[N+](=O)[O-],n,n,n,6.4,n,n
COc1ccc(C(=O)NC2CC2)cc1OC1CCN(C2Cc3ccccc3C2)CC1,n,n,n,11,n,n
COc1ccc(C(NC(C)=O)c2cc(Cl)c3cccnc3c2O)cc1 (centres undefined),62,84,n,5.1,n,n
COc1ccc(-c2ncnn2-c2sc3c(c2C#N)CCCCC3)cc1OC,n,n,n,n,x,x
Cc1nc2sc(C(c3ccccc3Cl)N3CCC(O)CC3)c(O)n2n1 (centres undefined),n,n,n,n,x,x
CCOC(=O)c1cccc(Nc2cc(C)nc3c(C)cc(C)cc23)c1,n,n,n,n,x,x
CCN(CC)c1ccc(/C=N/NC(=O)c2ccc(O)cc2O)cc1,n,74,n,6.0,n,n
CC(C)c1ccc(CN(C(=O)c2cc3ccccc3oc2=O)C2CCS(=O)(=O)C2)cc1 (centres undefined),n,n,n,5.6,n,n
CC(Oc1ccc(Br)cc1)C(=O)O/N=C(\N)c1cccc([N+](=O)[O-])c1 (centres undefined),n,n,n,5.7,n,n
CC(C)(C)NC(=O)c1cc(-c2ccco2)[nH]n1,n,n,n,n,x,x
COc1ccc(NS(=O)(=O)c2ccc3[nH]c4c(c3c2)CCCC4)cc1,n,n,n,n,x,x
O=C(NC1(C(F)(F)F)Oc2ccccc2O1)C(F)(F)F,n,n,n,6.2,n,n
CCOc1ccc(-c2n[nH]c(C)c2Oc2ccc(F)cc2)c(O)c1,n,n,n,4.9,n,n
N#Cc1ccc(NN2C(=O)c3cc(Cl)c(Cl)cc3C2=O)c([N+](=O)[O-])c1,n,n,n,7.0,n,n
COc1ccc(-c2csc(/C(C#N)=C/Nc3ccc(F)c([N+](=O)[O-])c3)n2)cc1OC,n,n,n,5.2,n,n
Cc1ccc(N(CC(=O)NCCC2=CCCCC2)S(C)(=O)=O)cc1Cl,n,n,n,15,n,n
CCOc1cc(/C=N/Nc2ccccn2)ccc1OCc1ccc(C(=O)OC)o1,n,n,n,5.4,n,n
CCOC(=O)c1cnc2c(OC)cccc2c1NCCc1ccccc1,n,n,n,n,x,x
Nc1cccc(-c2cccc(C(=O)Nc3ccc(N4CCOCC4)cc3)n2)c1,n,n,n,n,x,x
CN1CCC(CNS(=O)(=O)CCc2ccccc2)CC1,n,n,n,5.7,n,n
COCc1nnn(-c2nonc2N)c1C(=O)NNC(=O)c1ccccc1Br,n,n,n,10,n,n
CCn1nc(C)c(CN2CCOc3ccc(C(C)(O)COc4ccccc4)cc3C2)c1C (centres undefined),n,n,n,6.3,n,n
Cc1cnc(Nc2ccncn2)nc1NC1CC1,n,n,n,5.7,n,n
Cc1c(-c2ccccc2)sc2nc[nH]c(=O)c12,n,n,n,12,n,n
Cc1ccc2[nH]c(=O)c(CN(CC3COCCO3)S(=O)(=O)c3ccc(F)cc3)cc2c1 (centres undefined),n,n,n,5.3,n,n
SMILES,MITF primary,TEAD-YAP block,FBW7 act,GPR151 ag,GPR151 confirm,GPR119 ag
Cc1ccncc1-c1ncn(-c2ccc(Nc3nccc(-c4cc(F)cc(N5CCOCC5)c4)n3)cc2)n1,n,n,n,n,x,x
Cc1nc2ccccn2c1-c1csc(Nc2cccc(Cl)c2C)n1,n,n,n,n,x,x
CC(=O)c1ccc(NC(=O)CSc2ccc(F)cc2)cc1,n,n,n,n,x,x
O=c1[nH]cc(N=Cc2ccc([N+](=O)[O-])cc2)c(=O)[nH]1,n,n,n,6.5,n,n
CCc1ccccc1OCC(=O)NCc1ccccc1,n,n,n,5.8,n,n
CC1(C(=O)O)C2C=CC3(CN(c4ccccc4)C(=O)C31)O2 (centres undefined),n,n,n,8.1,n,n
O=C(O)CSc1nnc2n(Cc3ccccc3F)c3ccccc3n12,n,n,n,n,x,x
CC(C)Oc1ccc(CCNC(=O)CC2C(=O)NCCN2C(C)C)cc1 (centres undefined),n,n,n,n,x,x
COCCNc1ccnc2c(-c3cccc(Cl)c3)cnn12,n,n,n,n,x,x
CC(C)(C)NC(=O)COC(=O)c1ccc(-c2nc3ccccc3s2)s1,n,n,n,n,x,x
COc1ccc(CCC(C)NCCCn2ccnc2)cc1 (centres undefined),n,n,n,n,x,x
O=C(c1ccccc1NS(=O)(=O)c1ccc(Br)s1)N1CCCC1,n,n,n,5.0,n,n
CC(=O)Nc1ccc(Nc2cc(C)nc(Nc3cnccn3)n2)cc1,n,n,n,n,x,x
OC(CNCC1(c2ccccc2)CCCC1)COc1ccccc1Cl (centres undefined),n,n,n,n,x,x
COc1ccccc1CNC(=O)COc1cccc2ccccc12,n,n,n,5.6,n,n
FC(F)(F)c1cc2[nH]c(C3COc4ccccc4O3)nc2cc1-c1ccncc1 (centres undefined),n,n,n,8.0,n,n
CCc1ccc(C(Nc2ccccn2)c2ccc3ccc(C)nc3c2O)cc1 (centres undefined),n,n,n,n,x,x
CCOc1ccc(Cl)cc1CNCCNC(=O)c1nonc1N,n,n,n,n,x,x
CCNc1nc(N2CCCCC2)nc(-n2nnc(C(C)=O)c2C)n1,n,n,n,n,x,x
O=C(NC1(C(F)(F)F)NC(=O)N(CCc2ccccc2)C1=O)c1ccncc1 (centres undefined),n,n,n,n,x,x
COc1ccc([C@H]2C(C#N)=C(N)OC3=C2C(=O)CC(C)(C)C3)c([N+](=O)[O-])c1OC,n,n,n,n,x,x
COCCOC(=O)C1=C(C)Nc2ncnn2C1c1cccc(OC)c1 (centres undefined),n,n,n,5.8,n,n
COc1cc(C(=O)NCC(=O)N/N=C/c2ccc(O)c([N+](=O)[O-])c2)cc(OC)c1OC,n,n,n,n,x,x
CN1CCN(C2=CC(=[N+]3CCCC3)CC(C)(C)C2)CC1,n,n,n,n,x,x
CCCNC(C)C(=O)C12CC3CC(CC(C3)C1)C2 (centres undefined),n,n,n,n,x,x
SMILES,MITF primary,TEAD-YAP block,FBW7 act,GPR151 ag,GPR151 confirm,GPR119 ag
Cc1cc(Br)ccc1OCC(=O)NCCO,n,n,n,n,x,x
CCOC(=O)c1c(C)oc2nc(CN3C(=O)C(=O)N(C4CCCC4)C3=O)nc(N)c12,n,n,n,n,x,x
CCCC(=O)Nc1ccc(C(=O)N2CCN(c3cccc(Cl)c3)CC2)cc1,n,n,n,6.3,n,n
CCCCNC(=O)C(=O)NCc1ccccc1C,n,n,n,n,x,x
CN(Cc1ccn[nH]1)C(=O)c1ccc(OC2CCN(C(=O)C3CC3)CC2)cc1,n,n,n,n,x,x
C=CCn1c(=O)c2c(nc3n2CCCN3c2ccc(CC)cc2)n(C)c1=O,n,n,n,7.4,n,n
CSc1ccc(CN2CCN(S(=O)(=O)c3ccc4ccccc4c3)CC2)cc1,n,n,n,n,x,x
CC(=O)Nc1ccc(S(=O)(=O)N(C)CCOCc2ccccc2)cc1,n,n,n,5.4,n,n
Cc1ccc(N(CC(=O)Nc2cc(Cl)ccc2C)S(C)(=O)=O)c(C)c1,n,n,n,6.9,n,n
O=C1NC(=S)S/C1=C\c1cc(O)ccc1Br,n,n,n,n,x,x
